# Results published in PubChem BioAssay (Tox21).
# Activity calls are given as the source filed them. Calls follow the shape of the dose curve; as a rule, active = well fitted curve in the direction sought with a large enough effect in the repeat runs; inconclusive = weak or mixed curves; inactive = flat fitted curve, though single readings scatter.
# Test: qHTS assay to test for compound auto fluorescence at 590 nm (red) in HepG2 cells (AID 720674)
# Conditions: HepG2 autofluorescence, red 540/590 nm, 1 h; series mostly up to 91.3 µM; fluorescence, relative to Rose Bengal: at the top concentration
# Source text: U.S. Tox21 Program National Center for Advancing Translational Sciences [NCATS] NIH Chemical Genomics Center [NCGC] U.S. Environmental Protection Agency [EPA] National Institutes of Environmental Health Sciences [NIEHS] National Toxicology Program [NTP] U.S. Food and Drug Administration [FDA] Tox21 Assay Overview: Compound auto fluorescence often interferes with screening of the compound library against various biological targets and signaling pathways. Some of these compounds may have fluorophoric properties. Such properties may interfere with the assay outputs resulting in false positives and/or negatives. To decrease such complications and ensure the compound activities are relevant in terms of biological response, the Tox21 10K compound library was screened for auto fluorescence. From the fluorophores used as reporter signals in our screening assays, the auto fluorescence equivalencies of compounds against three fluorophores have been evaluated: Triamterene, Fluorescein and Rose Bengal sodium for blue, green and red fluorescence, respectively. The fluorescence intensities were measured using Excitation/Emission wavelengths at 405/460nm, 485/535nm and 540/590nm for blue, green and red labels, respectively. This assay includes the red fluorescence data.
# Tox21 Assay Protocol Summary: 2,000 HepG2 cells in 5 uL of culture medium (MEM containing 10% FBS) per well were dispensed into black wall/clear bottom 1536-well plates using a Multidrop Combi Dispenser (ThermoFisher Scientific, Waltham, MA). The assay plates were incubated overnight at 37 C to allow cell attachment to the well bottom, followed by the transfer of 23 nL compound or DMSO vehicle by a pintool work station (Kalypsys , San Diego, CA). After the assay plates were incubated for 1 hr at 37 C and 5% CO2, fluorescence intensities in the assay plates were measured by an Envision (PerkinElmer, Shelton, CT) plate reader using three labels for measuring blue, green and red fluorescence at […] 460, 535 and 590 nm respectively.
# % is scaled to controls: 0 for no effect and ±100 for the full control effect.
SMILES,"fluorescence, relative to Rose Bengal",outcome
CC(=O)Nc1ccc(C)cc1C,0.0077% (inactive),–
N#CCCN(CCO)CCO,-0.486% (inactive),–
CN(C)CCC=C1c2ccccc2C=Cc2ccccc21,-0.686% [at 46 µM] (inactive),–
O=C(O)CCC(=O)C(=O)O,–,inactive
CCOc1cccc(-n2cc(C(=O)N3CCN(c4cc(C(=O)O)c5ccccc5c4)CC3)nc2-c2ccc(C)cc2)c1,0.332% (inactive),–
CN(C)CCN1C(=O)c2ccccc2N(C)c2ccccc21,0.15% [at 46 µM] (inactive),–
Cc1ccc(OC(=O)c2ccccc2O)cc1,-0.0085% (inactive),–
CC1(C)[C@@H](OC(=O)CCC(=O)O)CC[C@]2(C)[C@H]3C(=O)C=C4[C@@H]5C[C@@](C)(C(=O)O)CC[C@]5(C)CC[C@@]4(C)[C@]3(C)CC[C@@H]12,-0.342% [at 18.6 µM] (inactive),–
CC1CC(C)C(=O)C1=O (stereo not given),-0.392% (inactive),–
CCCCCCCCN,0.0125% (inactive),–
O=C=Nc1ccc(Cl)c(Cl)c1,0.214% (inactive),–
CCCCCC[C@@H](O)C/C=C\CCCCCCCC(=O)OCC(O)CO (stereo not given in full),0.164% (inactive),–
CCC1NC(=O)c2cc(S(N)(=O)=O)c(Cl)cc2N1 (stereo not given),0.403% [at 18.6 µM] (inactive),–
CCCCC(CC)COP(=O)(O)O (stereo not given),-0.108% [at 95.7 µM] (inactive),–
CC(=O)[C@H]1[C@H](C#N)C[C@H]2[C@@H]3CC=C4C[C@@H](O)CC[C@]4(C)[C@H]3CC[C@@]21C,-0.0288% (inactive),–
NCCNCCO,0.0506% [at 95.7 µM] (inactive),–
O=Cc1c2ccccc2c(Cl)c2ccccc12,0.0213% [at 46 µM] (inactive),–
C[C@@H]1CN(CCCn2c3ccccc3c3ccccc32)C[C@H](C)N1,0.0345% [at 46 µM] (inactive),–
CCCCCCCCCCC(=O)O,0.0868% [at 95.7 µM] (inactive),–
CN1C(=O)OC(C)(C)C1=O,–,inactive

SMILES,"fluorescence, relative to Rose Bengal",outcome
CCC(=O)OC,0.131% (inactive),–
C[C@@]12CCC[C@H]1[C@@H]1CC[C@H]3C[C@@H](O)CC[C@]3(C)[C@H]1CC2,0.0688% [at 46 µM] (inactive),–
OCCOCC#CCOCCO,0.257% (inactive),–
CC(C)=CCC/C(C)=C/CC/C(C)=C/CCC(=O)OC/C=C(\C)CCC=C(C)C,0.217% [at 46 µM] (inactive),–
N#[N+]c1ccc2c(S(=O)(=O)[O-])cccc2c1O,0.0893% (inactive),–
C=COCC(C)C,0.187% [at 95.7 µM] (inactive),–
CCOC(=O)OC(C)OC(=O)[C@@H]1N2C(=O)[C@@H](NC(=O)[C@H](N)c3ccccc3)[C@H]2SC1(C)C (stereo not given in full),-0.696% [at 18.6 µM] (inactive),–
CCC(C)COC(C)=O (stereo not given),0.17% (inactive),–
C(=C\c1ccccc1)/c1ccccc1,-0.0602% [at 95.7 µM] (inactive),–
COc1cc(C(=O)NCCCCCC(=O)O)cc(OC)c1OC,0.517% [at 46 µM] (inactive),–
O=C(OC(=O)c1ccccc1)c1ccccc1,0.15% [at 95.7 µM] (inactive),–
CCOC(=O)c1ccc(OCCN2C[C@H](O)[C@@H](O)[C@H](O)[C@H]2CO)cc1,-0.0423% [at 46 µM] (inactive),–
Oc1c(I)cc(I)c2cccnc12,0.347% [at 46 µM] (inactive),–
c1cc(N(CC2CO2)CC2CO2)ccc1Cc1ccc(N(CC2CO2)CC2CO2)cc1 (stereo not given),0.379% (inactive),–
CCCCCCCC/C=C\CCCCCCCCCCCC(=O)O,-0.0082% [at 95.7 µM] (inactive),–
O=C1c2ccccc2C(=O)N1CCc1noc(-c2ccc(CN3CCCCCC3)s2)n1,-0.13% (inactive),–
CC(=O)NC1(c2cccc(F)c2)CCN(CC[C@@]2(c3ccc(Cl)c(Cl)c3)CN(c3ccccc3)C(=O)CO2)CC1,0.209% (inactive),–
Brc1cc2ccccc2c2ccccc12,-0.166% (inactive),–
CCCCCCCC/C=C\CCCCCCCCO,0.129% (inactive),–
CCCCCCC(C)(C)C(=O)O,-0.32% (inactive),–
